Data from PubChem BioAssay AID488969 (Vanderbilt High Throughput Screening Facility, 2010).
In all, about 110,000 compounds were measured (“z-score”: median about -0.1, highest 2% from about 2 on). The full list was thinned out, with the highest values kept by preference. The source made the active and inactive calls.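 How the source made its calls: active means z-score in the third read window above 3 or below -3; inactive means the rest.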

biological target: Metabotropic glutamate receptor 8 (Rattus norvegicus) (UniProt P70579); assay: mGluR8 Gi/Go-coupled signaling modulation – cell-based, rat, thallium flux, HTS, primary screen (AID 488969); details: HEK293 rat mGluR8, GIRK (G protein-gated inwardly rectifying potassium channel) thallium flux, FluoZin2; at 10 µM; stronger effect = higher value; submaximal glutamate (EC20) added with thallium
Sequence (P70579 whole entry, looked up): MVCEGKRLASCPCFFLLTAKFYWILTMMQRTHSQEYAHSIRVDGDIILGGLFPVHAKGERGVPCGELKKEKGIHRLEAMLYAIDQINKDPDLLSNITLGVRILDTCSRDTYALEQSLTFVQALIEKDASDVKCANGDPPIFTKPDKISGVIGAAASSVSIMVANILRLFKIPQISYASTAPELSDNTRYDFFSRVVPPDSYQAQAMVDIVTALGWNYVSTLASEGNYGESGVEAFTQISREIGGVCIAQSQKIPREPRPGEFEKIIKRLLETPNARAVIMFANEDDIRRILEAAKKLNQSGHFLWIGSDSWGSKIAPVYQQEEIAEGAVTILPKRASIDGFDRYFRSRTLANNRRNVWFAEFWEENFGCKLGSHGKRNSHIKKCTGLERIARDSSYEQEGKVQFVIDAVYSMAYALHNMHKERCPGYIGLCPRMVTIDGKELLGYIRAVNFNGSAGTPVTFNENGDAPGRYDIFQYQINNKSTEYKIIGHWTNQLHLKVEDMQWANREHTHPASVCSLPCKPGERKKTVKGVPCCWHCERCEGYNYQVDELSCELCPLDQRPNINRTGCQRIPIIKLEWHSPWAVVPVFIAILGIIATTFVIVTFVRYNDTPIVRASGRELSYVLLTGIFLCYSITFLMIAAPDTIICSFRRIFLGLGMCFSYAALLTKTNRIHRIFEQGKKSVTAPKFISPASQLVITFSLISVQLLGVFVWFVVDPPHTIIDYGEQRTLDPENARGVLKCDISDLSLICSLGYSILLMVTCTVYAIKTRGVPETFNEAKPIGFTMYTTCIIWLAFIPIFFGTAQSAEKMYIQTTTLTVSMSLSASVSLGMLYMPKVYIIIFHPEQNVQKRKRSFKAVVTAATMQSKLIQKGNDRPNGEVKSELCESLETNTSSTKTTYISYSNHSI

SMILES | z-score
O=C1C2C3C=CC(C3)C2C(=O)N1Cc1ccc(CN2C(=O)C3C4C=CC(C4)C3C2=O)cc1 (stereo not given) | -0.294
Cc1ccc(OCC(O)Cn2c(=N)n(CCN3CCCCC3)c3ccccc32)cc1 (stereo not given) | 4.9 (active)
Cc1ccc(/C=N/n2c(C3CCCCC3)n[nH]c2=S)s1 | 0.644
O=C(Nc1nc2ccc(Cl)cc2s1)c1ccc(Br)o1 | 6.8 (active)
CCCn1nc2cc(C(=O)NCCc3ccc(C)cc3)ccc2c1OCC | 2.73
CCCNC(=S)Nc1ccc(Cl)cc1Cl | -0.0325
OCCCc1nc2n(n1)C(c1ccccc1)C=C(c1ccccc1)N2 (stereo not given) | -0.449
CCOC(=O)c1c(NC(=O)CNCCOC)sc2c1CCCC2 | -1.06
Cc1nn(-c2cc(C)c3ccccc3n2)c2c1CCC2 | 0.557
CCCCNC(=O)C1CCCNC1=O (stereo not given) | 0.0768
CC1CCCCN1CCNC(=O)c1cc2c(=O)n(C)c3ccccc3c2n1C (stereo not given) | 1.88
O=C(Cn1c(=O)oc2ccccc21)NCc1ccco1 | 0.455
CCCN(CC1CC1)C(=O)COC(=O)c1[nH]c(C)c(C(=O)OCC)c1C | -0.372
COCC(=O)n1nc(NCc2ccc(OC)cc2)nc1NCc1ccc(OC)cc1 | -0.00999
CCN(CC)C(=O)N1c2ccccc2C=Cc2ccccc21 | -0.214
CCOc1ccc2nc(NC(=O)CN3CCN(C)CC3)sc2c1 | 0.433
CSc1nc(C)cc(C)c1S(=O)(=O)c1ccccc1C | -0.374
O=C(CSc1nc2ccccc2c(=O)n1-c1ccc(F)cc1)Nc1ccc(N2CCOCC2)cc1 | -0.000577
Cc1ccccc1Cn1c(=N)n(CC(=O)c2ccc([N+](=O)[O-])cc2)c2ccccc21 | 0.33
COc1cc(C=O)c(Br)cc1OC1CCCC1 | 2.09
S=C(NCc1ccccc1)NCc1cccc(CNC(=S)NCc2ccccc2)c1 | 2.84
CCOc1ccccc1N1CCN(C(=S)Nc2ccc(S(N)(=O)=O)cc2)CC1 | -0.356
COc1ccc2c(c1)CC/C(=C\c1ccc(OC)c(Cn3cccn3)c1)C2=O | -0.628
O=C(NCc1ccc2c(c1)OCO2)C1CCN(Cc2cnn(-c3ccccc3)c2-n2cccc2)CC1 | 3.14 (active)
O=C(COC(=O)c1sc2ccccc2c1Cl)NC1CCCCC1 | -0.479

SMILES | z-score
O=C(CN1C(=O)NC2(CCc3ccccc32)C1=O)Nc1ccc(N2CCOCC2)cc1 (stereo not given) | -0.205
CCn1cc(C2=NOC(C(=O)Nc3ccccc3C(=O)OC)C2)c(C)n1 (stereo not given) | -0.574
CCCC1Cc2c(sc(NC(=S)NC(=O)c3ccccc3)c2C#N)CO1 (stereo not given) | 0.489
CCc1nc2c(sc3nc4c(cc32)COC(C)(C)C4)c(=O)n1Cc1ccccc1 | -0.115
COc1ccc(C2c3c(oc4ccccc4c3=O)C(=O)N2c2ccccn2)cc1 (stereo not given) | -0.221
O=C(CSc1ccc(-c2ccc(F)cc2)nn1)N1CCN(c2ccccc2)CC1 | -0.139
CC1CCCC(C)N1CCCNC(=O)c1cc2c(=O)n(C)c3ccccc3c2n1C (stereo not given) | 2.79
COc1ccc(OCC(=O)Nc2cccc(OC)c2)cc1 | -0.532
Cc1ccccc1OCC(=O)NNC(=S)NC(=O)c1ccco1 | 8.07 (active)
CC1CC(=S)Nc2ccccc2N1Cc1ccccc1 (stereo not given) | 1.32
O=C(CCC(=O)OCC(=O)c1ccc(-c2ccccc2)cc1)Nc1cccc2cccnc12 | -0.0975
CC1CCN(c2ccccc2NC(=S)NC(=O)c2ccco2)CC1 | 3.89 (active)
Cc1ccc(NC(=O)CCNC(=O)c2ccccc2Cl)cc1S(=O)(=O)N(C)C | -0.00648
Cc1ccc(/C=C/C(=O)c2ccc(C)cc2)cc1 | 0.025
O=C(COC(=O)COc1ccccc1Cc1ccccc1)Nc1cccnc1Cl | -0.941
COC(=O)N/N=C/c1cc(C)n(-c2cccc3ccccc23)c1C | 0.0823
COc1ccc(C(CC(=O)O)NC(=O)c2sc3ccccc3c2Cl)cc1 (stereo not given) | -0.476
COC(=O)c1cccc(NC(=O)c2cnoc2C)c1 | -0.126
COc1ccc(NC(=O)Cn2nnc(-c3ccccc3F)n2)cc1Cl | 0.202
O=C(CCSc1ccccc1)N1CCN(C(=O)c2ccco2)CC1 | -0.515
CC(NC(=O)COc1ccccc1-c1ccccc1)c1ccccc1 (stereo not given) | -0.192
CCOC(=O)c1c(C(F)(F)F)nc2ncccn12 | -0.534
O=C(N/N=C\CCc1ccccc1)c1ccco1 | 0.322
O=C(Nc1ccc(Cl)cc1)C1CCCN(S(=O)(=O)c2cnc[nH]2)C1 (stereo not given) | 0.605
O=C(CSc1nnnn1-c1cccc2c1CCCC2)NC1CCCC1 | 5.15 (active)

SMILES | z-score
CCOC(=O)c1c(-c2ccccc2)csc1NC(=S)N(CC)CC | 0.121
Cc1c(O)ccc(/C(Cc2ccc3ccccc3n2)=N\O)c1O | -0.308
CCOC(=O)C1=NN(C(=O)c2ccco2)C2(CC2)C1 | -0.239
CCN(c1ccc(NC(=O)COC(=O)CCC(=O)c2ccc(F)cc2)cc1)C(C)C | -0.471
O=c1[nH]c2ccccc2c(=O)n1Cc1ccccc1 | 0.345
CC(=O)Nc1ccc2nc(C)n(Cc3ccc(Cl)cc3)c(=O)c2c1 | -0.376
C/C(=N\NC(=O)c1ccc(OC2CCCC2)cc1)c1ccc(C)s1 | 1.05
CCN(CC)C(=O)CSc1nc2ncccc2[nH]1 | 1.1
CCOc1ccc(C2=NNC(c3cccs3)=Nc3ccc(OC)cc32)cc1 | 3.11 (active)
O=C(NCc1ccco1)c1ccc(S(=O)(=O)c2cccc(S(=O)(=O)N3CCOCC3)c2)cc1 | 0.0723
O=C(Nc1nc2ccc(S(=O)(=O)N3CCCCC3)cc2s1)C1CCCO1 (stereo not given) | -0.0835
CCCn1nnc(NC(=O)COc2ccc(C3CCCCC3)cc2)n1 | 2.04
COc1ccc2ncc(S(=O)(=O)c3ccccc3)c(N3CCC4(CC3)OCCO4)c2c1 | -0.776
OCCNc1ncnc2c1c(-c1ccccc1)c(-c1ccccc1)n2Cc1ccco1 | -0.463
Cc1cccc(NC(=O)c2cc3ccccc3o2)c1 | -1.37
COc1cc2cc3c(N)c(C(=O)Nc4sc(C)c(C)c4C#N)sc3nc2cc1OC | 0.0438
O=C(Cc1csc(Nc2nc(=S)[nH]c3ccccc23)n1)NCc1ccccc1Cl | 3.83 (active)
O=C(Cc1ccccc1)NC(NNc1ccccc1)(C(F)(F)F)C(F)(F)F | -0.447
O=C(O)/C=C\C(=O)Nc1ccccc1F | 0.0594
CCOC(=O)c1c(NC(=S)Nc2ccc(OC)cc2)sc2c1CCC2 | 0.905
Cc1oc(-c2cccc(Cl)c2)nc1CN1CCC(C(=O)NCC2CCCO2)CC1 (stereo not given) | -0.375
Cc1ccc(Nc2nc(N)c([N+](=O)[O-])c(N3CCCC(C)C3)n2)cc1C (stereo not given) | 2.26
O=C(NC(=S)Nc1ccc(N2CCCCC2)cc1)c1cccs1 | 11 (active)
COc1cccc(N2CC(C(=O)Nc3nnc(SCc4cccnc4)s3)CC2=O)c1 (stereo not given) | 0.711
Cc1ccc(CSc2nc3ncccc3[nH]2)cc1 | 1.17
